Laboratory results from PubChem BioAssay (NCI).
This is part of a sample that, as a whole, favours compounds with a hit. Of some 79,000 tested, about 15% had one in any assay. The source made the active and inactive calls. Cut-off read from the data, not from the text of the source: active = growth inhibition above about 70%; inactive = the rest.

How the values were obtained:
[1] = NCI Yeast Anticancer Drug Screen. Data for the rad52 strain (AID 147);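 note: 0% = growth of vehicle-treated control cultures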; conditions: S. cerevisiae rad52 mutant growth inhibition, hits give high values
Summary of the method: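 Compounds are applied to a genetically defined yeast strain lacking normal DNA damage repair, and inhibition of growth is expressed relative to cultures given vehicle only.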

[2] = NCI Yeast Anticancer Drug Screen. Data for the wt1 strain (AID 149);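 note: 0% = growth of vehicle-treated wt1 cultures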; conditions: S. cerevisiae wt1 strain (SPY 50644) growth inhibition, hits give high values
Summary of the method: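 Vehicle-normalised growth inhibition; strain wt1; compound exposure.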

[3] = NCI Yeast Anticancer Drug Screen. Data for the rad50EPP+ strain (AID 151);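 note: 0% = growth of vehicle-treated control cultures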; conditions: S. cerevisiae rad50 mutant strain, hits give high values
Summary of the method: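 Compounds were applied to the rad50EPP+ yeast strain, which bears a defined DNA repair alteration, and growth inhibition was determined relative to vehicle-treated cultures.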

[4] = NCI Yeast Anticancer Drug Screen. Data for the mgt1 strain (AID 153); conditions: S. cerevisiae mgt1 mutant growth inhibition, hits give high values
Summary of the method: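 Strain: mgt1 yeast, one of a set carrying defined DNA damage repair or cell cycle control alterations. Compound-treated growth compared with vehicle.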

[5] = NCI Yeast Anticancer Drug Screen. Data for the rad50 strain (AID 155);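 note: 0% = growth of vehicle-only cultures of the same strain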; conditions: S. cerevisiae rad50 strain growth inhibition, hits give high values
Summary of the method: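 A DNA repair-deficient yeast mutant serves as the test organism; compound-induced growth inhibition is calculated against vehicle-treated cells.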

[6] = NCI Yeast Anticancer Drug Screen. Data for the mec2-1 strain (AID 157); conditions: S. cerevisiae mec2-1 strain, hits give high values
Summary of the method: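 Strain: mec2-1 (DNA repair/cell cycle alteration). Compound exposure, then growth measured; inhibition expressed relative to vehicle.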

[7] = NCI Yeast Anticancer Drug Screen. Data for the rad14 strain (AID 159);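 note: 0% = growth of vehicle-treated control cultures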; conditions: S. cerevisiae rad14 strain growth inhibition, hits give high values
Summary of the method: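 Vehicle-treated cultures served as the baseline for growth inhibition of a DNA repair-mutant yeast strain exposed to each compound.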

[8] = NCI Yeast Anticancer Drug Screen. Data for the sgs1 mgt1 strain (AID 161);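 note: 0% = growth of cultures given vehicle only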; conditions: S. cerevisiae sgs1 mgt1 strain, hits give high values
Summary of the method: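 Genetically altered yeast, compound exposure, growth inhibition relative to vehicle.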

[9] = NCI Yeast Anticancer Drug Screen. Data for the CLN2oe strain (AID 163);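 note: 0% = growth of vehicle-only control cultures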; conditions: S. cerevisiae CLN2oe strain, hits give high values
Summary of the method: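 Growth of a genetically modified yeast strain is measured after compound exposure and compared with cultures given vehicle alone.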

[10] = NCI Yeast Anticancer Drug Screen. Data for the cln2 rad14 strain (AID 165);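 note: 0% = growth equal to vehicle treated cultures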; conditions: S. cerevisiae cln2 rad14 strain, hits give high values
Summary of the method: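 Compounds are applied to the cln2 rad14 yeast strain, and growth is then compared with that of vehicle-treated cultures to give inhibition.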

[11] = NCI Yeast Anticancer Drug Screen. Data for the bub3 strain (AID 167); conditions: S. cerevisiae bub3 mutant strain, hits give high values
Summary of the method: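 Inhibition values come from growth of compound-treated mutant yeast normalised to vehicle-treated controls.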

[12] = NCI Yeast Anticancer Drug Screen. Data for the wt2 strain (AID 169);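 note: 0% = growth of vehicle-treated yeast cultures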; conditions: S. cerevisiae wt2 strain growth inhibition, hits give high values
Summary of the method: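 This strain belongs to a panel of yeast strains with defined genetic alterations in DNA damage repair or cell cycle control. Compounds are applied, and growth inhibition is measured against vehicle-treated cultures.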

[13] = NCI Yeast Anticancer Drug Screen. Data for the mlh1 strain (AID 171);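 note: 0% = growth of vehicle-treated control cultures of the same strain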; conditions: S. cerevisiae mlh1 strain growth inhibition, hits give high values
Summary of the method: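 Growth of the mutant yeast strain after compound exposure, expressed as inhibition relative to vehicle-only controls.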

[14] = NCI Yeast Anticancer Drug Screen. Data for the sgs1 strain (AID 173);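 note: 0% = growth of vehicle-only control cultures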; conditions: S. cerevisiae sgs1 mutant, hits give high values
Summary of the method: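 Growth of a yeast strain bearing a defined genetic alteration is measured after compound treatment. Inhibition is expressed relative to vehicle-only controls.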

[15] = NCI Yeast Anticancer Drug Screen. Data for the mlh1 rad18 strain (AID 175); conditions: S. cerevisiae mlh1 rad18 strain growth inhibition, hits give high values
Summary of the method: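 Read-out is yeast growth inhibition, calculated against vehicle-only controls. The compound was applied to a strain engineered with DNA damage repair alterations.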

[16] = NCI Yeast Anticancer Drug Screen. Data for the rad18 strain (AID 177); conditions: S. cerevisiae rad18 mutant growth inhibition, hits give high values
Summary of the method: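 Growth of the mutant yeast strain after compound exposure, normalised to vehicle-only cultures.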

[17] = at 5.0 µM (retest, dose inferred, filed as 0.5)
[18] = at 50.0 µM (retest, dose inferred, filed as 5.0)

Measured: growth inhibition

Cc1ccnc2c(O)cccc12
inactive: [1]; at 1.2 µM 3% | [2]; at 1.2 µM -5% | [2]; at 3.7 µM 19% | [3]; at 1.2 µM -1% | [4]; at 1.2 µM -8% | [5]; at 1.2 µM 6% | [5]; [17] 24% | [6]; at 1.2 µM 31% | [6]; [17] -1% | [7]; at 1.2 µM 0% | [7]; at 3.7 µM 24% | [9]; at 1.2 µM 24% | [10]; [17] 22% | [11]; at 1.2 µM -6% | [11]; at 3.7 µM 47% | [11]; [17] 41% | [12]; at 1.2 µM -8% | [12]; at 3.7 µM 25% | [13]; at 1.2 µM 14% | [14]; at 1.2 µM -13% | [14]; at 3.7 µM 59%
active: [1]; at 3.7 µM 96% | [1]; at 11.0 µM 96% | [1]; at 33.0 µM 99% | [1]; at 100.0 µM 99% | [2]; at 11.0 µM 76% | [2]; at 33.0 µM 93% | [2]; at 100.0 µM 98% | [3]; at 3.7 µM 98% | [3]; at 11.0 µM 99% | [3]; at 33.0 µM 99% | [3]; at 100.0 µM 99% | [4]; at 3.7 µM 73% | [4]; at 11.0 µM 91% | [4]; at 33.0 µM 99% | [4]; at 100.0 µM 99% | [5]; at 3.7 µM 97% | [5]; at 11.0 µM 98% | [5]; at 33.0 µM 99% | [5]; [18] 99% | [5]; at 50.0 µM 98.2% | [5]; at 100.0 µM 99% | [6]; at 3.7 µM 98% | [6]; at 11.0 µM 100% | [6]; at 33.0 µM 100% | [6]; [18] 98% | [6]; at 50.0 µM 97.3% | [6]; at 100.0 µM 100% | [7]; at 11.0 µM 83% | [7]; at 33.0 µM 98% | [7]; at 100.0 µM 99% | [8]; [17] 73% | [8]; [18] 99% | [8]; at 50.0 µM 97.8% | [9]; at 3.7 µM 98% | [9]; at 11.0 µM 99% | [9]; at 33.0 µM 100% | [9]; at 100.0 µM 99% | [10]; [18] 96% | [10]; at 50.0 µM 97.5% | [11]; at 11.0 µM 98% | [11]; at 33.0 µM 99% | [11]; [18] 99% | [11]; at 50.0 µM 97.9% | [11]; at 100.0 µM 99% | [12]; at 11.0 µM 80% | [12]; at 33.0 µM 84% | [12]; at 100.0 µM 97% | [13]; at 3.7 µM 99% | [13]; at 11.0 µM 99% | [13]; at 33.0 µM 100% | [13]; at 100.0 µM 99% | [14]; at 11.0 µM 98% | [14]; at 33.0 µM 99% | [14]; at 100.0 µM 99% | [15]; [17] 87% | [15]; [18] 99% | [15]; at 50.0 µM 98.7%

COc1cc(C(=O)C=O)cc(OC)c1OC
active: [1]; at 100.0 µM 86% | [4]; at 100.0 µM 94% | [5]; at 100.0 µM 91% | [6]; at 100.0 µM 90% | [7]; at 100.0 µM 95% | [8]; at 50.0 µM 73% | [9]; at 100.0 µM 85% | [11]; at 100.0 µM 87% | [12]; at 100.0 µM 88% | [13]; at 100.0 µM 88% | [14]; at 100.0 µM 97% | [16]; at 100.0 µM 91%
inactive: [1]; at 1.2 µM 1% | [1]; at 3.7 µM 3% | [1]; at 11.0 µM 1% | [1]; at 33.0 µM 0% | [2]; at 1.2 µM -3% | [2]; at 3.7 µM -4% | [2]; at 11.0 µM -7% | [2]; at 33.0 µM -5% | [2]; at 100.0 µM 61% | [3]; at 1.2 µM 1% | [3]; at 3.7 µM 5% | [3]; at 11.0 µM 6% | [3]; at 33.0 µM 16% | [3]; at 100.0 µM 58% | [4]; at 1.2 µM 1% | [4]; at 3.7 µM -3% | [4]; at 11.0 µM -4% | [4]; at 33.0 µM 14% | [5]; at 1.2 µM 0% | [5]; at 3.7 µM -5% | [5]; [17] -156% | [5]; at 11.0 µM 9% | [5]; at 33.0 µM 19% | [5]; [18] 44% | [5]; at 50.0 µM 44.3% | [6]; at 1.2 µM 1% | [6]; at 3.7 µM -1% | [6]; [17] -53% | [6]; at 11.0 µM 6% | [6]; at 33.0 µM -4% | [6]; [18] 3% | [6]; at 50.0 µM 57% | [7]; at 1.2 µM -3% | [7]; at 3.7 µM -7% | [7]; at 11.0 µM -5% | [7]; at 33.0 µM 9% | [8]; [17] -67% | [8]; [18] 60% | [9]; at 1.2 µM 0% | [9]; at 3.7 µM -5% | [9]; at 11.0 µM -7% | [9]; at 33.0 µM 6% | [10]; [17] -65% | [10]; [18] 8% | [10]; at 50.0 µM 37.5% | [11]; at 1.2 µM -6% | [11]; at 3.7 µM -6% | [11]; [17] -66% | [11]; at 11.0 µM -8% | [11]; at 33.0 µM -8% | [11]; [18] 33% | [11]; at 50.0 µM 31.9% | [12]; at 1.2 µM 2% | [12]; at 3.7 µM 1% | [12]; at 11.0 µM 0% | [12]; at 33.0 µM 0% | [13]; at 1.2 µM 9% | [13]; at 3.7 µM -3% | [13]; at 11.0 µM -6% | [13]; at 33.0 µM -8% | [14]; at 1.2 µM 1% | [14]; at 3.7 µM 4% | [14]; at 11.0 µM 3% | [14]; at 33.0 µM 31% | [15]; [17] -129% | [15]; [18] 52% | [15]; at 50.0 µM 67.4% | [16]; at 1.2 µM 0% | [16]; at 3.7 µM -2% | [16]; at 11.0 µM -2% | [16]; at 33.0 µM 5%
